# Screens: PubChem, National Center for Advancing Translational Sciences (NCATS)
# Compounds with a hit are over-represented: about 18% of the library has one in this group of screens.
# TDP1 cell noCPT: qHTS for Inhibitors of human tyrosyl-DNA phosphodiesterase 1 (TDP1): qHTS in cells in absence of CPT. DT40 Tdp1-/- hTDP1 cells, no CPT, ATP luminescence, 48 h. Potency, µM (highest dose often 46.2 µM), for the others: top-dose activity change, negative = growth inhibition, actives largely listed as inhibitors. 420,000 tested, 15% active. AID 686978, 2013; also: potency is read from the fitted curve at half-maximal effect; % is scaled to controls: 0 for no effect and ±100 for the full control effect; nearly all actives have a fitted effect of over 55% in size
#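 Growth of hTDP1-complemented DT40 Tdp1-knockout cells is measured by ATP luminescence after at least 48 hr compound exposure at 37 °C, with DMSO substituting for the 20 nM CPT used in the parallel screen.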
# TDP1 cell CPT: DT40-hTDP1 cell growth loss with CPT. Potency, µM (top dose mostly 46.2 µM), inactives show at the highest dose activity change, negative = growth inhibition, usual class: inhibitors. chicken DT40 Tdp1-/-;hTDP1 cells + 20 nM CPT, ATP luminescence, 48 h. 420,000 tested, 12% active; also: potency is read from the fitted curve at half-maximal effect; % is scaled to controls: 0 for no effect and ±100 for the full control effect; nearly all actives have a fitted effect of over 55% in size
#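 Chicken DT40 Tdp1-/- cells stably complemented with human TDP1 were seeded at 400 cells/well in medium containing 20 nM camptothecin, exposed to pin-transferred compounds, and grown at 37 °C for at least 48 hr. Viability was read as ATP luminescence.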
# IL1B secr inh: inflammasome signaling inhibition, IL-1 beta readout; activity change, % at 57.5 µM; THP-1 LPS/ATP IL-1B secretion, AlphaLISA, 16 h; active compounds read low; 360,000 tested, 4.7% active; AID 743279; in the data active = activity change below about -50%; inconclusive = mostly about -30% to -49%; also: % is scaled to controls: 0 for no effect and ±100 for the full control effect
#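 Secreted IL-1B measured by AlphaLISA bead assay after 16 h compound exposure of THP-1 cells; compounds (final up to 57.5 uM) added 1 h before LPS (250 ng/mL) and ATP (1.25 mM) stimulation; lower signal means less secretion.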
# TDP1 inh: blocks human tyrosyl-DNA phosphodiesterase 1; 350,000 tested, 0.28% active; recombinant TDP1, AlphaScreen DNA substrate cleavage; Q9NUW8; Potency, µM (highest dose often 130 µM), for the others: at the top dose activity change, negative = inhibition, actives largely listed as inhibitors; AID 485290; also: potency is read from the fitted curve at half-maximal effect; % is scaled to controls: 0 for no effect and ±100 for the full control effect; nearly all actives have a fitted effect of over 40% in size
# Target sequence (Q9NUW8 whole entry, looked up): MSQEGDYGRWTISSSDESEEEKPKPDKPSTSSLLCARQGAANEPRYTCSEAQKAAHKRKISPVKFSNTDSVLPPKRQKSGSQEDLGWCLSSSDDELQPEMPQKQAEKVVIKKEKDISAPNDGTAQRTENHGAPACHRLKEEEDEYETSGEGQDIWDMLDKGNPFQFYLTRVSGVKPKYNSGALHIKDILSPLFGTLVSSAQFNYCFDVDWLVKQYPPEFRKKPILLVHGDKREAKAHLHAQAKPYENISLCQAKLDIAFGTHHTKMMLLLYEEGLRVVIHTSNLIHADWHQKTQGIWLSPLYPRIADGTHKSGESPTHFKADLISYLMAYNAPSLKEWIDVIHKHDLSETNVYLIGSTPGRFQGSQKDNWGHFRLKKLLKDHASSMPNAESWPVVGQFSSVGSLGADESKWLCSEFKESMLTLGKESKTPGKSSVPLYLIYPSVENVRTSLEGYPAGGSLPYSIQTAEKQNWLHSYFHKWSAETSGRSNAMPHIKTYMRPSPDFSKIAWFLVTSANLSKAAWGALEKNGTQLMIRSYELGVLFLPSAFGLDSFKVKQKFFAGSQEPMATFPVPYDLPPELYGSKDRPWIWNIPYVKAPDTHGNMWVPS
#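 Signal: AlphaScreen proximity between streptavidin donor and anti-FITC acceptor beads on intact substrate. Reaction: Tdp1 1 nM, substrate 15 nM final, 5 min RT after 15 min compound preincubation.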
# TGFb inhibitor: inhibitors of TGF-b signaling; AID 588855; 410,000 tested, 1.2% active; HepG2 CAGA-GFP TGF-b/SMAD3 reporter, GFP fluorescence, 18 h; TGF-beta stimulated, 500 pg/mL final; Potency, µM (top dose mostly 46.1 µM), for inactives: at the highest dose activity, negative = inhibition, usual class: inhibitors; also: potency is read from the fitted curve at half-maximal effect; % is scaled to controls: 0 for no effect and ±100 for the full control effect; nearly all actives have a fitted effect of over 65% in size
#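 Inhibition of TGF-beta-driven CAGA-GFP reporter expression in HEPG2 cells is measured by cellular GFP fluorescence after 18 h stimulation with 500 pg/mL recombinant TGF-beta in 1% FBS medium at 37 degrees C.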
# HepG2 tox: counter-screen for TGF-b inhibitors: cytotoxicity in HepG2 cells; HepG2 CAGA-GFP viability, ATP luminescence, 18 h; Potency, µM (highest dose often 46.1 µM), inactives show at the top dose activity change, negative = cytotoxicity, hits mostly cytotoxic; 410,000 tested, 0.76% active; AID 588856; also: potency is read from the fitted curve at half-maximal effect
#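 HepG2 CAGA-GFP cells (1000/well, DMEM with 1% FBS) received compound, then TGF-beta at 500 pg/mL final, and were incubated 18 hours at 37 degrees C. Viability was read by CellTiter-Glo luminescence. Media-only wells were set as complete cell-killing and DMSO as no toxicity.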
# * hit, by the source's call; ? = inconclusive; / = no result shown; ! = a repeat was not active; [ ] = dose if it differs, or a comment. Unless noted, calls follow the shape of the dose curve; as a rule, active = well fitted curve in the direction sought with a large enough effect; inconclusive = small, poorly fitted or top-dose-only effect, or another doubt; inactive = no such curve, though single readings can be large; an effect the other way counts as inactive or inconclusive.
SMILES,TDP1 cell noCPT,TDP1 cell CPT,IL1B secr inh,TDP1 inh,TGFb inhibitor,HepG2 tox
CCC1CC(=O)CCN1S(=O)(=O)c1ccc(C)cc1 (configuration not stated),8%,6%,-3,/,-3%,1%
COc1cccc(C(c2sc3nc(-c4ccco4)nn3c2O)N2CCC3(CC2)OCCO3)c1 (configuration not stated),-16%,-2%,/,8%,0%,5%
COc1ccc(C)cc1NC(=O)Cn1cc(S(=O)(=O)Cc2ccccc2Cl)c2ccccc21,21µM*,?,/,6%,-21%,-3%
CC1(C(=O)NCCCNc2ncc(C(F)(F)F)cc2Cl)C=CCN1C(=O)c1ccccc1 (configuration not stated),?,?,-77*,3%,?,-47%
CC(=O)Nc1cc(-c2ccsc2)cn2c(-c3ccc(F)cc3)cnc12,18µM*,16µM*,-10,/,-9%,-22%
Cc1cc(NC(=O)c2cnn3c(C(F)(F)F)cc(-c4ccccc4)nc23)no1,23µM*,13µM*,-69*,2%,-1%,-1%
CCN1C(=O)/C(=C\C(=O)c2cccs2)c2cc(Br)ccc21,15µM*,13µM*,-7,8%,0%,15%
O=C(Nc1ccc(S(=O)(=O)N2CCCC2)cc1)c1ccccc1,23µM*,-28%,-24,0%,-7%,0%
CCC1=C2CC[C@H]3C(=O)N(C)C(=O)[C@H]3[C@H]2[C@@]2(C)C(=O)N(CC3CC3)C(=O)N2C1=O,/,/,/,2%,/,/
CC(C)N(C(C)C)S(=O)(=O)c1ccc(NN)nc1,?,?,94,-1%,-23%,-23%
CC(C)(C)OC(=O)N1CC=C2C(C#N)=C(N)C(C#N)(C#N)[C@H](c3cccnc3)[C@H]2C1,?,-27%,-9,5%,-7%,2%
CS(=O)(=O)Nc1cccc(C(=O)CC2(O)C(=O)Nc3ccccc32)c1 (configuration not stated),-6%,11%,7,2%,0%,0%
COc1ccc(Cn2c(CCC(=O)Nc3cc(OC)c(OC)c(OC)c3)nc3cccnc32)cc1,?,16µM*,/,6%,-1%,-14%
Cc1ccc(NC(=O)c2ccc3c(c2)CCN3S(C)(=O)=O)cc1,-12%,?,-19,/,2%,1%
Cc1cc(C)n2nnnc2n1,8%,2%,37,/,0%,-1%
O=C(c1ccco1)N1CCN(Cc2c(Cl)cccc2Cl)CC1,9.2µM*,?,0,/,-20%,-56%
COc1ccccc1NC(=O)/C(N=Nc1ccc(C)c(S(=O)(=O)Nc2ccccc2Cl)c1)=C(\C)O,18µM*,18µM*,8,7%,21%,10%
CC(=O)Nc1ccc(NC(=O)CSc2ccc3nnc(CCNS(=O)(=O)c4ccc(C)cc4)n3n2)cc1,29%,-12%,15,1%,-2%,-2%
O=C(NCc1ccccc1Cl)c1ccccc1NC(=O)c1nsc2ccccc12,16µM*,?,/,3%,-10%,-8%
O=C(NCCCN1CCOCC1)c1ccccc1N1C(=O)[C@@H]2Cc3c([nH]c4ccccc34)C(c3ccc(F)cc3)N2C1=O (some centres not stated),15µM*,9.2µM*,-6,/,5%,-32%
COc1ccc(NC(=O)c2cc3cccc(OC)c3oc2=Nc2ccc(C(=O)O)cc2)cc1OC,13µM*,9.2µM*,-1,5%,11%,-2%
Cn1c(-c2ccccc2)cnc1NCc1cc2c(cc1[N+](=O)[O-])OCO2,?,-14%,-22,0%,20%,15%
CCCN1CCC(=O)N([C@H](CSc2ccc(C)cc2)CC(C)C)CC1,16µM*,21µM*,-19,1%,?,-20%
Cc1ccccc1Nc1nn2c(=O)c3ccc(C(=O)NCc4cccs4)cc3nc2s1,13µM*,16µM*,/,/,?,-50%
CCOC(=O)c1ccc(N2C(=O)c3n[nH]c(C)c3C2c2ccccn2)cc1 (configuration not stated),-29%,-25%,-6,1%,-7%,-11%
SMILES,TDP1 cell noCPT,TDP1 cell CPT,IL1B secr inh,TDP1 inh,TGFb inhibitor,HepG2 tox
CCOc1ccc(S(=O)(=O)N2CCc3ccccc3C2)cc1,2%,-5%,1,-6%,?,-32%
CC(C)c1c(O)ccc2c1CCC1[C@@](C)(CO)CCC[C@@]21C (some centres not stated),?,?,/,13%[56.1 µM],/,/
Cc1cc(-c2ccnc(-n3ncc(C(=O)NCc4cccnc4)c3C3CC3)n2)c(C)s1,?,-12%[9.04 µM],/,/,/,/
COc1cc2c(c(NC(C)=O)c1)N(C(C)=O)CCC2,-3%,6%,0,/,1%,-3%
CC(C)C1=NN(C(=O)c2cccnc2)C(O)(C(F)(F)F)C1 (configuration not stated),?,?,23,8%,15%,-18%
O=C(NCc1ccccn1)c1ccc(OC2CCN(Cc3ccc(CO)o3)CC2)cc1,-12%,-8%,3,4%,8%,3%
CCCCN(CC)CCCNC(=O)c1ccc(CS(=O)(=O)c2c(Cl)cccc2Cl)o1,27%,-13%,-78*,/,0%,-1%
Cc1ccccc1-c1nc(CN2CCC(C(=O)NCCCN3CCCC(C)C3)CC2)c(C)o1 (configuration not stated),?,?,/,2%,-16%,-47%
COc1cc2nc(Nc3cccc(C)c3)nc(N)c2cc1OC,3.3µM*,12µM*,/,-2%[12.3 µM],?,-77%
CCn1c(C)c(C(C)=O)c(N2CCN(c3ccccc3)CC2)nc1=S,-9%,-12%,19,-3%,8%,2%
Cc1ccc(-n2cc(CN3CCN(c4ccccn4)CC3)c(-c3ccc(F)cc3)n2)cc1,16µM*,4%,?,8%,?,-11%
